# ChEMBL document CHEMBL3433997, “St. Jude Leishmania screening dataset” (2016)
# Target: Hexose transporter 1 (Plasmodium falciparum) (UniProt O97467)
# Experiment: ST_JUDE_LEISH: Cytotoxicity at 2uM final concentration against transgenic Leishmania Mexicana promastigotes LmPfHT that are glucose transport deficient and complemented with the Plasmodium falciparum hexose transporter. Activity is measured by DNA content using SYBR green in vitro
# Format: functional
row,SMILES,inhibition [%]
1,O=C(C=Cc1ccc(Cl)c(Cl)c1)NCCCCCN1CCC(CCCNC(=O)c2ccc3c(c2)OCO3)CC1,4.24
2,O=C(Nc1ccc(-c2cccc(-c3nc4ccccc4[nH]3)c2)cc1)Nc1ccc(F)c(F)c1F,-0.07
3,Cc1cc(N(C)C2CCN(C)C2)nc(Nc2ccccc2Cl)n1 (stereo not given),2.69
4,CN1CCCC(CN2CCN(Cc3cccc(-c4ccc(-c5nc6cc(C(F)(F)F)ccc6[nH]5)cc4)c3)CC2)C1 (stereo not given),0.64
5,CN(Cc1cc(C(F)(F)F)cc(C(F)(F)F)c1)C(=O)C1CNCC1c1ccc(F)cc1 (stereo not given),5.75
6,OC(CNC1CCCCC1)Cn1c2ccc(Br)cc2c2cc(Br)ccc21 (stereo not given),0.28
7,C[C@@H](CC1CCCCC1)NCc1cccc(NS(=O)(=O)c2ccc(O)c(-c3ccno3)c2)c1,8.37
8,COc1nc(NCC(C)C)nc(Oc2ccc(=O)n(Cc3ccccc3)n2)n1,1.88
9,O=C(CN1CCCC1)Nc1cccc(C(=O)Nc2cccc(C(F)(F)F)c2)c1,1.57
10,Fc1ccc(-c2nc(NCc3cccc(C(F)(F)F)c3)nn2-c2cccc(C(F)(F)F)c2)cc1C(F)(F)F,1.48
11,CCCCCCOc1ccc(N2C(N)=NC(N)=NC2(C)C)cc1,1.46
12,O=C(c1cc(-c2ccco2)n[nH]1)N1CCN(S(=O)(=O)c2ccc(Br)cc2)CC1,10.2
13,CN1CCN(c2ccnc3ccc(NC(=O)Nc4ccc(Br)cc4)cc23)CC1,0.3
14,CC(C)(C)NC(=O)C(c1ccc(F)cc1)N(C(=O)c1ccc(CN2CCOCC2)o1)c1ccc(C2CCCCC2)cc1 (stereo not given),2.31
15,FC(F)(F)c1ccc2[nH]c(-c3ccc(-c4ccc(CN5CCN(c6ccncc6)CC5)cc4)s3)nc2c1,-1.36
16,COC(=O)c1cccc(CNCc2cccc(-c3ccc(-c4nc5cc(C(F)(F)F)ccc5[nH]4)cc3)c2)c1,3.53
17,COc1c(CN2CCOCC2)cccc1-c1cc2c(-c3ccc(C(=O)O)c(C(C)C)c3)ccnc2[nH]1,3.17
18,CNCCCn1c(N(C)C)nc2cc(-n3cnc4cc(-c5ccc(Cl)cc5)sc4c3=O)ccc21,3.48
19,CC1(C)N=C(N)N=C(N)N1OCCCc1ccccc1,2.68
20,COc1ccc(N2CCN(CCCCNC(=O)c3ccc(NC(=O)c4ccc(OC(F)(F)F)cc4)cc3)CC2)c(OC)c1,5.69

row,SMILES,inhibition [%]
1,COc1cc2nc(NCCCO)nc(Nc3ccc(Oc4ccccc4)cc3)c2cc1OC,6.09
2,Nc1ncc(-c2ccc3[nH]ccc3c2)c2ccc(-c3ccncc3)cc12,10.2
3,Cc1cc(Cl)c(S(=O)(=O)N2CCc3ccccc32)cc1OCC(=O)NC1CCCCC1,1.17
4,COc1ccccc1NC(=O)NC1CCN(CCCCCNC(=O)/C=C/c2ccc(Cl)c(Cl)c2)CC1,2.75
5,CCOC(=O)c1cc(=O)c2ccc(OCC#N)cc2o1,82.1
6,NC1CCN(CCc2ccc(NS(=O)(=O)c3ccc(-c4ccccc4)cc3)cc2)CC1,-0.24
7,O=C(/C=C/c1ccccc1Cl)Nc1ccc(Br)c(OCCN2CCN(CCN3CCCC3)CC2)c1,3.71
8,CC(C)Oc1cccc(-c2ccc(C(=O)NCC3CCCN(Cc4cccc(C(F)(F)F)c4)C3)s2)c1 (stereo not given),-1.35
9,COc1ccc(NC(=O)c2ccc(-c3nc(-c4ccc(Cl)cc4)cs3)cc2)cc1N1CCN(C)CC1,0.94
10,COCCSc1nc2scc(C)c2c(=O)n1Cc1cccc(OC)c1,4.92
11,NC1CCN(c2nc(NCCc3ccc(O)cc3)nc(NCc3ccccc3-c3ccc(C(F)(F)F)cc3)n2)CC1,3.01
12,CN(C)c1ccc(CN2CCC(NC(=O)c3ccc(-c4cccc(C(F)(F)F)c4)s3)CC2)cc1,-0.72
13,Cn1c(Nc2cc(C(C)(C)C)on2)nc2cc(Nc3ccnc(Nc4ccc(CS(C)(=O)=O)cc4)n3)ccc21,1.48
14,COc1ccc(C2CCC(NCCCCNC(=O)c3ccc(NC(=O)c4ccc(Cl)cc4)cc3)CC2)cc1 (stereo not given),4.07
15,O=C(Nc1cccc(C(F)(F)F)c1)c1cccc(S(=O)(=O)NC2CCN(CC3CCCCC3)C2)c1 (stereo not given),-0.46
16,CN(C)c1ccc(OCCCCCCOc2ccccc2)cc1,1.77
17,O=C(Nc1ccc(NC2=NCCN2)cc1)c1ccc(C(=O)Nc2ccc(NC3=NCCN3)cc2)cc1,18.1
18,CC(C)CCCC(C)NC[C@@H](O)[C@H](Cc1ccccc1)NC(=O)c1cc(N2CCCC2=O)cc(N(c2ccccc2)S(C)(=O)=O)c1 (stereo not given in full),2.61
19,COc1ccc(OCC(=O)Nc2cc(-c3nc4ccccc4[nH]3)ccc2Cl)cc1,6.14
20,COc1ccc(CNCc2ccccc2)cc1-c1ccc(S(=O)(=O)NCCN2CCCC2)c(F)c1,13

# Target: Glucose transporter (Leishmania mexicana) (UniProt O61059)
# Experiment: ST_JUDE_LEISH: Cytotoxicity at 2uM final concentration against transgenic Leishmania Mexicana promastigotes LmGT2 that are glucose transport deficient and complemented with the L. Mexicana glucose transporter 2. Activity is measured by DNA content using SYBR green in vitro
# Format: functional
row,SMILES,inhibition [%]
1,O=C(C=Cc1ccc(Cl)c(Cl)c1)NCCCCCN1CCC(CCCNC(=O)c2ccc3c(c2)OCO3)CC1,-3.71
2,O=C(Nc1ccc(-c2cccc(-c3nc4ccccc4[nH]3)c2)cc1)Nc1ccc(F)c(F)c1F,0.32
3,Cc1cc(N(C)C2CCN(C)C2)nc(Nc2ccccc2Cl)n1 (stereo not given),2.94
4,CN1CCCC(CN2CCN(Cc3cccc(-c4ccc(-c5nc6cc(C(F)(F)F)ccc6[nH]5)cc4)c3)CC2)C1 (stereo not given),1.86
5,CN(Cc1cc(C(F)(F)F)cc(C(F)(F)F)c1)C(=O)C1CNCC1c1ccc(F)cc1 (stereo not given),3.05
6,OC(CNC1CCCCC1)Cn1c2ccc(Br)cc2c2cc(Br)ccc21 (stereo not given),0.64
7,C[C@@H](CC1CCCCC1)NCc1cccc(NS(=O)(=O)c2ccc(O)c(-c3ccno3)c2)c1,14.5
8,COc1nc(NCC(C)C)nc(Oc2ccc(=O)n(Cc3ccccc3)n2)n1,3.48
9,O=C(CN1CCCC1)Nc1cccc(C(=O)Nc2cccc(C(F)(F)F)c2)c1,3.18
10,Fc1ccc(-c2nc(NCc3cccc(C(F)(F)F)c3)nn2-c2cccc(C(F)(F)F)c2)cc1C(F)(F)F,2.56
11,CCCCCCOc1ccc(N2C(N)=NC(N)=NC2(C)C)cc1,0.46
12,O=C(c1cc(-c2ccco2)n[nH]1)N1CCN(S(=O)(=O)c2ccc(Br)cc2)CC1,7.48
13,CN1CCN(c2ccnc3ccc(NC(=O)Nc4ccc(Br)cc4)cc23)CC1,0.32
14,CC(C)(C)NC(=O)C(c1ccc(F)cc1)N(C(=O)c1ccc(CN2CCOCC2)o1)c1ccc(C2CCCCC2)cc1 (stereo not given),0.51
15,FC(F)(F)c1ccc2[nH]c(-c3ccc(-c4ccc(CN5CCN(c6ccncc6)CC5)cc4)s3)nc2c1,-2.12
16,COC(=O)c1cccc(CNCc2cccc(-c3ccc(-c4nc5cc(C(F)(F)F)ccc5[nH]4)cc3)c2)c1,2.66
17,COc1c(CN2CCOCC2)cccc1-c1cc2c(-c3ccc(C(=O)O)c(C(C)C)c3)ccnc2[nH]1,3.15
18,CNCCCn1c(N(C)C)nc2cc(-n3cnc4cc(-c5ccc(Cl)cc5)sc4c3=O)ccc21,3.76
19,CC1(C)N=C(N)N=C(N)N1OCCCc1ccccc1,2.65
20,COc1ccc(N2CCN(CCCCNC(=O)c3ccc(NC(=O)c4ccc(OC(F)(F)F)cc4)cc3)CC2)c(OC)c1,6.29

row,SMILES,inhibition [%]
1,COc1cc2nc(NCCCO)nc(Nc3ccc(Oc4ccccc4)cc3)c2cc1OC,4.69
2,Nc1ncc(-c2ccc3[nH]ccc3c2)c2ccc(-c3ccncc3)cc12,9.5
3,Cc1cc(Cl)c(S(=O)(=O)N2CCc3ccccc32)cc1OCC(=O)NC1CCCCC1,2.14
4,COc1ccccc1NC(=O)NC1CCN(CCCCCNC(=O)/C=C/c2ccc(Cl)c(Cl)c2)CC1,2.7
5,CCOC(=O)c1cc(=O)c2ccc(OCC#N)cc2o1,74.8
6,NC1CCN(CCc2ccc(NS(=O)(=O)c3ccc(-c4ccccc4)cc3)cc2)CC1,0.08
7,O=C(/C=C/c1ccccc1Cl)Nc1ccc(Br)c(OCCN2CCN(CCN3CCCC3)CC2)c1,4.6
8,CC(C)Oc1cccc(-c2ccc(C(=O)NCC3CCCN(Cc4cccc(C(F)(F)F)c4)C3)s2)c1 (stereo not given),-3
9,COc1ccc(NC(=O)c2ccc(-c3nc(-c4ccc(Cl)cc4)cs3)cc2)cc1N1CCN(C)CC1,0.9
10,COCCSc1nc2scc(C)c2c(=O)n1Cc1cccc(OC)c1,4.9
11,NC1CCN(c2nc(NCCc3ccc(O)cc3)nc(NCc3ccccc3-c3ccc(C(F)(F)F)cc3)n2)CC1,2.19
12,CN(C)c1ccc(CN2CCC(NC(=O)c3ccc(-c4cccc(C(F)(F)F)c4)s3)CC2)cc1,5.11
13,Cn1c(Nc2cc(C(C)(C)C)on2)nc2cc(Nc3ccnc(Nc4ccc(CS(C)(=O)=O)cc4)n3)ccc21,2.34
14,COc1ccc(C2CCC(NCCCCNC(=O)c3ccc(NC(=O)c4ccc(Cl)cc4)cc3)CC2)cc1 (stereo not given),4.39
15,O=C(Nc1cccc(C(F)(F)F)c1)c1cccc(S(=O)(=O)NC2CCN(CC3CCCCC3)C2)c1 (stereo not given),2.99
16,CN(C)c1ccc(OCCCCCCOc2ccccc2)cc1,1.98
17,O=C(Nc1ccc(NC2=NCCN2)cc1)c1ccc(C(=O)Nc2ccc(NC3=NCCN3)cc2)cc1,6.75
18,CC(C)CCCC(C)NC[C@@H](O)[C@H](Cc1ccccc1)NC(=O)c1cc(N2CCCC2=O)cc(N(c2ccccc2)S(C)(=O)=O)c1 (stereo not given in full),1.65
19,COc1ccc(OCC(=O)Nc2cc(-c3nc4ccccc4[nH]3)ccc2Cl)cc1,3.14
20,COc1ccc(CNCc2ccccc2)cc1-c1ccc(S(=O)(=O)NCCN2CCCC2)c(F)c1,10.7
